Outcome and AC50 data for 40 compounds are collected here from PubChem BioAssay (EPA / NIEHS).

Molecules are shown by their SMILES. Several values for one entry are separate records, joined by “and”; a condition that tells them apart may be missing. Identical values can stand only once. Activity calls are given as the source filed them. Rule for the calls: active = hit-call score of the fitted dose curve at least 0.9, where 1 is the maximum; inactive = score below 0.9.

Sequence of E-selectin (Homo sapiens) (P16581 whole entry, looked up): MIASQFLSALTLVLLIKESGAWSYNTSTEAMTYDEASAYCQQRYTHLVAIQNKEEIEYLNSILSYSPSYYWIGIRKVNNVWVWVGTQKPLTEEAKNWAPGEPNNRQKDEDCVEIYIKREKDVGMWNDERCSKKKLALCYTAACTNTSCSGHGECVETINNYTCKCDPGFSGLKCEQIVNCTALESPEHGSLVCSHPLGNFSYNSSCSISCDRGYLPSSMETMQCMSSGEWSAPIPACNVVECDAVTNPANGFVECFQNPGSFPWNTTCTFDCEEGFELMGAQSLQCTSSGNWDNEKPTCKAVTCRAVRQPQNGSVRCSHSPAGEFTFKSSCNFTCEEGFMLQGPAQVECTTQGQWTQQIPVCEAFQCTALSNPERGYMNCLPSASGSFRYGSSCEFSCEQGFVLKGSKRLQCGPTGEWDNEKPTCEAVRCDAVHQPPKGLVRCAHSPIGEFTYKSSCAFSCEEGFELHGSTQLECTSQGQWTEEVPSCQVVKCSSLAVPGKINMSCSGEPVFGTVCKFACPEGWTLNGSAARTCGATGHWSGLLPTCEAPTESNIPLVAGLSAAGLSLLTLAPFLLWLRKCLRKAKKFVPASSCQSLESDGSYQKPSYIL

Read-out in this experiment: E-selectin (Homo sapiens) (UniProt P16581)
Put plainly: BSK_3C_Eselectin: BioMAP Diversity Plus: 3C Assay for Eselectin Biomarker Activity (AID 2283015). Particulars: primary human endothelial cells (HUVEC); actives raise or lower the signal. The procedure: BSK_3C is a cell-based, multiplexed-readout assay that uses umbilical vein endothelium, a human vascular primary cell, with measurements taken at 24 hours after chemical dosing in a 96-well plate.BSK_3C_Eselectin is an assay component measured in the BSK_3C assay. It measures E-selectin antibody related to regulation of gene expression using ELISA technology.Data from the assay component BSK_3C_Eselectin was analyzed into 1 assay endpoint. This assay endpoint, BSK_3C_Eselectin, was analyzed with bidirectional fitting relative to DMSO as the negative control and baseline of activity. Using a type of binding reporter, gain or loss-of-signal activity can be used to understand changes in the signaling as they relate to the gene SELE. Furthermore, this assay endpoint can be referred to as a primary readout, because this assay has produced multiple assay endpoints where this one serves a signaling function. To generalize the intended target to other relatable targets, this assay endpoint is annotated to the cell adhesion molecules intended target family, where the subfamily is selectins.
The levels of cell surface (or secreted, indicated by the prefix "s") biomarker endpoints were measured by ELISA. Overt cytotoxicity to cells in confluent adherent cultures (all systems other than the BT system) was assessed by measuring total protein levels using sulforhodamine B (SRB) staining in parallel cultures at the time of biomarker measurements, indicated as SRB endpoints. For proliferation assays for adherent cell types, individual cell types are cultured at sub-confluence and relative cell numbers quantified by SRB staining at time points optimized for each system (48 h: 3C and CASM3C systems; 72 h: BT and HDF3CGF systems; 96 h: SAg system). SRB was performed by staining cells with 0.1% SRB after fixation with 10% TCA and reading wells at 560 nm.Viability and proliferation of PBMC (T cells) was quantified by Alamar Blue reduction for the SAg and BT systems. For PBMC viability (referred to as PBMC Cytotoxicity within the assay endpoint names), cells were plated (75,000/well in a 96-well plate) and then chemical samples added for 1 h before addition of activators, SEB and TSST-1 (20 ng/mL final concentration each). Cells were incubated for 90 h. Then, Alamar Blue (20 uL/well) (Invitrogen, Cat DAL1100) was added for 6 h, and the plates were read with a fluorescence microplate reader at 546/580 nm (excitation/emission). For PBMC proliferation, cells were plated and activated as above but incubated for only 16 h prior to addition of Alamar Blue. Plates were read after 6 h.
Consider `O=C(O)C(Cl)Cl`, for which the outcome was inactive.

As for `CCOC(=O)c1ccccc1C(=O)OCC`, the result was inactive.

As for `O=C(O)C(F)(F)OC(F)(F)C(F)(F)OC(F)(F)F`, the result was inactive.

With `CCCCN(CCCC)SN(C)C(=O)Oc1cccc2c1OC(C)(C)C2`, the AC50 was 22.9 µM (active).

`OCC(F)(F)OC(F)(F)C(F)(F)OC(F)(F)CO`: the outcome was inactive.

Turning to `CCOP(=S)(OCC)SCSc1ccc(Cl)cc1`, the outcome was inactive.

Consider `CCOP(=S)(Oc1ccc([N+](=O)[O-])cc1)c1ccccc1` (stereo not given), for which the outcome was inactive.

In the case of `COP(=O)(O)OC`, the result was inactive.

As for `FC(F)(F)C(F)(C(F)(F)F)C(F)(F)C(F)(F)CC1CO1` (stereo not given), the outcome was inactive.

With `CCNc1nc(Cl)nc(NC(C)(C)C)n1`, the result was inactive.

Turning to `O=[N+]([O-])c1ccccc1`, the outcome was inactive.

As to `CCOP(=S)(OCC)SCSCC`, the result was inactive.

In the case of `O=[N+]([O-])c1ccc(Cl)c(Cl)c1`, the outcome was inactive.

For the compound `C=CC(=O)OCC(CC)(COC(=O)C=C)COC(=O)C=C`, the AC50 was 2.37 µM (active).

With `CC(C)Nc1ccc(Nc2ccccc2)cc1`, the AC50 was 10.6 µM (active).

`O=c1ssc(Cl)c1Cl`: the AC50 was 6.13 µM (active).

`ClC(Cl)c1ccccc1`: the result was inactive.

For the compound `OCC(F)(F)OC(F)(F)C(F)(F)OC(F)(F)C(F)(F)OC(F)(F)CO`, the outcome was inactive.

In the case of `Cc1cccc(N)c1`, the result was inactive.

In the case of `CCC(C)(C)c1ccc(O)cc1`, the result was inactive.

For the compound `O=P(Oc1ccccc1)(Oc1ccccc1)Oc1ccccc1`, the result was inactive.

With `Cc1ccc(O)cc1C`, the outcome was inactive.

Turning to `N#Cc1c(-c2ccc(Cl)cc2)[nH]c(C(F)(F)F)c1Br`, the outcome was inactive.

Turning to `CCOP(=S)(S)OCC`, the result was inactive.

For `NC(=O)C(F)(F)C(F)(F)F`, the result was inactive.

On to `c1ccc2c(c1)sc1ccccc12`, for which the outcome was inactive.

On to `ClC(Cl)=C(c1ccc(Cl)cc1)c1ccccc1Cl`, for which the AC50 is 20 µM (active).

Regarding `C=CC(=O)OCC(F)(F)C(F)F`, the AC50 is 18.4 µM (active) and 20.4 µM (active).

As for `c1nc[nH]n1`, the outcome was inactive.

Regarding `CC(C)(C)c1ccc(O)cc1`, the outcome was inactive.

`COP(=O)(CCC(=O)NCO)OC`: the result was inactive.

`CC(C)(C)c1ccccc1OP(=O)(Oc1ccccc1)Oc1ccccc1`: the AC50 was 7.83 µM (active).

As to `c1ccc(OP(Oc2ccccc2)Oc2ccccc2)cc1`, the outcome was inactive.

Consider `CCCCC(CC)COP(=O)(Oc1ccccc1)Oc1ccccc1` (stereo not given), for which the AC50 was 6.53 µM (active).

With `O=P(OCC(Br)CBr)(OCC(Br)CBr)OCC(Br)CBr` (stereo not given), the AC50 was 17.4 µM (active).

As to `O=C(O)C(F)(OC(F)(F)C(F)(F)C(F)(F)F)C(F)(F)F` (stereo not given), the result was inactive.

For the compound `CCC1(c2ccccc2)C(=O)N=C(O)NC1=O` (stereo not given), the result was inactive.

As for `Nc1ccc2ccccc2c1`, the outcome was inactive.

Take `Cc1c([N+](=O)[O-])cc2c(c1[N+](=O)[O-])C(C)(C)CC2(C)C`: the result was inactive.

Turning to `Cc1ccc(N)cc1N`, the outcome was inactive.
